High-throughput results from PubChem.
Compounds with a hit are over-represented: about 2.2% of the library has one in this group of screens.
Ba/F3 V617F tox – reduced viability of JAK2V617F-dependent Ba/F3 cells, primary screen, JAK2V617F inhibitor project, cell-based, Ba/F3 EpoR-JAK2V617F, luminescence | ATP luminescence | inhibition, % at 5.6 µM | hit rate 1.1% among 220,000 | AID 1446, 2008;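 active means inhibition above the campaign mean plus 3 SD over all tested compounds, cut at about 24% in these data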;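 further: cytokine-independent growth of Ba/F3 cells driven by EpoR plus mutant JAK2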
BaF3 parental – parental Ba/F3 cell viability inhibition, counter-screen for JAK2V617F inhibitor project, murine pro-B, CellTiter-Glo luminescence; CellTiter-Glo ATP luminescence; inhibition, % at 5.6 µM; hit rate 1.1% among 220,000; AID 1486, 2009;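 active means inhibition above a per-campaign cutoff, the mean inhibition of all tested compounds plus 3 SD, cut at about 27% in these data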
APP transl inh – inhibitors of APP translation via 5'UTR reporter, primary screen, APP 5'UTR luciferase, SH-SY5Y cells | SH-SY5Y APP 5'UTR-luciferase reporter, luminescence | inhibition, % at 2 µM | hit rate 0.82% among 190,000;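 active means inhibition above a set limit, derived from the sample mean plus 3 SD, cut at about 45% in these data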
IEC-6 cytotox – cytotoxicity in IEC-6 intestinal epithelial cells, primary screen, cytotoxicity control for KLF5 inhibitor project, cell-based, luminescence; AID 1825, 2009; inhibition, % at 5 µM; hit rate 0.78% among 290,000; IEC-6 cytotoxicity, luminescence viability
aSyn UTR inh – MLPCN primary screen, SNCA 5' untranslated region | alpha-synuclein 5'UTR reporter, inhibitor activity | inhibition, % (tested at 7.5 µM) | hit rate 0.82% among 300,000 | AID 1813, 2009; in the data active means inhibition above about 60%;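 further: H4 neuroglioblastoma cells stably carrying SNCA 5'UTR luciferase fusion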
KLF5 inh – KLF5 expression inhibitors, primary screen, DLD-1 cells, luminescence; DLD-1 KLF5 promoter-luciferase reporter; inhibition, % at 5 µM; hit rate 0.23% among 290,000; AID 1700, 2009;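 active means inhibition above a per-plate limit of that plate's mean compound inhibition plus 3 SD, cut at about 60% in these data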;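 further: higher means less KLF5 promoter-driven luciferase light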
IEC-6 tox confirm – cytotoxic compounds in IEC-6 epithelial cells, confirmation, cytotoxicity control, cell-based, luminescence | shares compounds with IEC-6 cytotox | IEC-6 rat intestinal epithelial viability | inhibition, % at 5 µM | hit rate 63% among 1,900 | AID 1907, 2009
Large screens that a line does not name were inactive (follow-up assays come after a bar, where shown). Unless noted, no stated cut-off is given here; in the data, active means inhibition above about 22%; inactive means the rest.

c1ccc(-c2nnsc2-c2ncc[nH]2)cc1	none
CC(C1CC1)N(Cc1ccccc1)C(=S)Nc1ccccc1Cl (stereo not drawn)	none
CCOC(=O)CSC1=C(C#N)C(c2ccc(C)o2)CC(=O)N1 (stereo not drawn)	Ba/F3 V617F tox 74, BaF3 parental 79, APP transl inh 95, IEC-6 cytotox 83, aSyn UTR inh 78 | IEC-6 tox confirm 59
O=C(Cc1ccc(Cl)cc1)Nc1cc(S(=O)(=O)N2CCOCC2)ccc1N1CCCC1	none
CCCCC(=O)Nc1ccc(C(=O)OC2CCCCC2)cc1	IEC-6 cytotox 24.4 | IEC-6 tox confirm inactive
COC(=O)c1c(C)oc2ccc(N(C(=O)c3ccncc3)S(=O)(=O)c3ccc(C)cc3)cc12	Ba/F3 V617F tox 85.8, BaF3 parental 75.2, APP transl inh 89.0, IEC-6 cytotox 52.1, aSyn UTR inh 109.8 | IEC-6 tox confirm 56.7
COc1ccccc1N1CCN(C(=O)c2ccc3[nH]c4c(c3c2)CC(C)CC4)CC1 (stereo not drawn)	none
COc1ccc(-c2c(C#N)c(N)nc3c2CCc2ccccc2-3)cc1OC	IEC-6 cytotox 34 | IEC-6 tox confirm 24
Cc1cccc(CS(=O)(=O)Cc2ccc(C(=O)NC(C)c3ccccc3)o2)c1 (stereo not drawn)	none (no result: Ba/F3 V617F tox, BaF3 parental, APP transl inh)
Cn1nccc1C(=O)N/N=C/c1c(O)ccc2ccccc12	IEC-6 cytotox 98, aSyn UTR inh 92 (no result: Ba/F3 V617F tox, BaF3 parental, APP transl inh) | IEC-6 tox confirm 29
N#C/C(=C\c1ccc([N+](=O)[O-])cc1)c1ccccn1	none
Cc1onc(-c2c(Cl)cccc2Cl)c1NC(=O)NC1CCSC1 (stereo not drawn)	none (no result: APP transl inh)
Nc1c(C(=O)Nc2ccc3c(c2)OCCO3)nnn1Cc1cccc(F)c1	none (no result: Ba/F3 V617F tox, BaF3 parental, APP transl inh, IEC-6 cytotox, KLF5 inh)
CC(C)[C@H](NC(=O)c1ccccc1Cl)C(=O)Nc1nc(-c2ccccn2)cs1	IEC-6 cytotox 40.3, aSyn UTR inh 63.6 | IEC-6 tox confirm 39.9
CC(C)n1cc(/C=N/Nc2ccc(C(=O)O)cc2)c2ccccc21	IEC-6 cytotox 35.2 (no result: Ba/F3 V617F tox, BaF3 parental, APP transl inh) | IEC-6 tox confirm 54.8
CCOC(=O)c1cnn(-c2ccccc2)c1NC(=O)CSc1nnc(-c2cccs2)n1CC	IEC-6 cytotox 24.3 | IEC-6 tox confirm inactive
Cc1cnc(NC(=O)C2CC(=O)N(c3cccc(Cl)c3)C2)s1 (stereo not drawn)	IEC-6 cytotox 72.7 (no result: Ba/F3 V617F tox, BaF3 parental, APP transl inh) | IEC-6 tox confirm 33.0
Cc1[nH]c2ccccc2c1C(=O)C(=O)NC1CC1	none (no result: Ba/F3 V617F tox, BaF3 parental, APP transl inh)
CC1=CC(=O)O[C@@H]1[C@@]1(C)C[C@H]2OC(=O)C[C@H]3[C@@H](C)C(=O)C(O)=C1[C@@]23CO	none (no result: Ba/F3 V617F tox, BaF3 parental, APP transl inh, IEC-6 cytotox, KLF5 inh)
CC(=O)Nc1nc2ccc(S(=O)(=O)N3CCCC3)cc2s1	none (no result: Ba/F3 V617F tox, BaF3 parental, APP transl inh)
Cn1cccc1/C=C1\SC(=Nc2ccccc2)NC1=O	Ba/F3 V617F tox 76.3, BaF3 parental 71.7, IEC-6 cytotox 68.2 (no result: APP transl inh) | IEC-6 tox confirm 57.2
Cc1cc(C)c(Cn2cnc(-c3ccc([N+](=O)[O-])cc3)c2)c(C)c1	none
C=CCn1c(C)cc(C(=O)Cn2ncc(Cl)c(Cl)c2=O)c1C	APP transl inh 86.7, IEC-6 cytotox 47.6 | IEC-6 tox confirm inactive
CN1C2C=C3C(C#N)=C(N)C(C#N)(C#N)[C@@H](c4cccc(F)c4)[C@@H]3C1CC2 (stereo partly drawn)	none
CCOc1ccc(NC(=O)N2CCCC2C(=O)NCc2ccco2)cc1 (stereo not drawn)	none (no result: Ba/F3 V617F tox, BaF3 parental, APP transl inh)
Cc1cccc(/C=N/NC(=O)c2c(-c3ccccc3)noc2C)c1O	IEC-6 cytotox 26.9, aSyn UTR inh 62.3 (no result: Ba/F3 V617F tox, BaF3 parental, APP transl inh) | IEC-6 tox confirm 48.0
Cn1c(=O)c2c(nc(NCC3CCCC(CN)C3)n2Cc2ccc(Cl)cc2Cl)n(C)c1=O (stereo not drawn)	IEC-6 cytotox 60 (no result: Ba/F3 V617F tox, BaF3 parental, APP transl inh) | IEC-6 tox confirm 39
N#Cc1c(NC(=O)/C=C/c2ccco2)sc2c1CCCC2	Ba/F3 V617F tox 91, BaF3 parental 90, APP transl inh 93, IEC-6 cytotox 93 | IEC-6 tox confirm 78
Cc1cccc(OCCCN2C(=O)C(=O)c3cc(C)ccc32)c1	IEC-6 cytotox 44 | IEC-6 tox confirm inactive
O=C(CSc1nc(-c2ccco2)cc(C(F)(F)F)n1)Nc1cccnc1	IEC-6 cytotox 29 | IEC-6 tox confirm inactive
Cn1c2ccccc2c2cc(C(=O)NNC(=O)CCl)sc21	IEC-6 cytotox 26.6 | IEC-6 tox confirm inactive
COC(/C(=N/O)c1ccc(Cl)cc1)c1ccccc1 (stereo not drawn)	IEC-6 cytotox 28 (no result: Ba/F3 V617F tox, BaF3 parental, APP transl inh) | IEC-6 tox confirm inactive
